Screens deposited in PubChem BioAssay by National Center for Advancing Translational Sciences (NCATS).
KDM5B inhibitor = KDM5B demethylase inhibition. KDM5B demethylase, FDH-coupled NADH fluorescence (FDH is formaldehyde dehydrogenase). Potency, µM (series often up to 57.7 µM), actives largely listed as inhibitors. 2.6% of 220,000 active; active = well fitted inhibition curve with a large enough effect; also: nearly all actives have a fitted effect of over 70% in size
Target sequence (Q9UGL1 whole entry, looked up): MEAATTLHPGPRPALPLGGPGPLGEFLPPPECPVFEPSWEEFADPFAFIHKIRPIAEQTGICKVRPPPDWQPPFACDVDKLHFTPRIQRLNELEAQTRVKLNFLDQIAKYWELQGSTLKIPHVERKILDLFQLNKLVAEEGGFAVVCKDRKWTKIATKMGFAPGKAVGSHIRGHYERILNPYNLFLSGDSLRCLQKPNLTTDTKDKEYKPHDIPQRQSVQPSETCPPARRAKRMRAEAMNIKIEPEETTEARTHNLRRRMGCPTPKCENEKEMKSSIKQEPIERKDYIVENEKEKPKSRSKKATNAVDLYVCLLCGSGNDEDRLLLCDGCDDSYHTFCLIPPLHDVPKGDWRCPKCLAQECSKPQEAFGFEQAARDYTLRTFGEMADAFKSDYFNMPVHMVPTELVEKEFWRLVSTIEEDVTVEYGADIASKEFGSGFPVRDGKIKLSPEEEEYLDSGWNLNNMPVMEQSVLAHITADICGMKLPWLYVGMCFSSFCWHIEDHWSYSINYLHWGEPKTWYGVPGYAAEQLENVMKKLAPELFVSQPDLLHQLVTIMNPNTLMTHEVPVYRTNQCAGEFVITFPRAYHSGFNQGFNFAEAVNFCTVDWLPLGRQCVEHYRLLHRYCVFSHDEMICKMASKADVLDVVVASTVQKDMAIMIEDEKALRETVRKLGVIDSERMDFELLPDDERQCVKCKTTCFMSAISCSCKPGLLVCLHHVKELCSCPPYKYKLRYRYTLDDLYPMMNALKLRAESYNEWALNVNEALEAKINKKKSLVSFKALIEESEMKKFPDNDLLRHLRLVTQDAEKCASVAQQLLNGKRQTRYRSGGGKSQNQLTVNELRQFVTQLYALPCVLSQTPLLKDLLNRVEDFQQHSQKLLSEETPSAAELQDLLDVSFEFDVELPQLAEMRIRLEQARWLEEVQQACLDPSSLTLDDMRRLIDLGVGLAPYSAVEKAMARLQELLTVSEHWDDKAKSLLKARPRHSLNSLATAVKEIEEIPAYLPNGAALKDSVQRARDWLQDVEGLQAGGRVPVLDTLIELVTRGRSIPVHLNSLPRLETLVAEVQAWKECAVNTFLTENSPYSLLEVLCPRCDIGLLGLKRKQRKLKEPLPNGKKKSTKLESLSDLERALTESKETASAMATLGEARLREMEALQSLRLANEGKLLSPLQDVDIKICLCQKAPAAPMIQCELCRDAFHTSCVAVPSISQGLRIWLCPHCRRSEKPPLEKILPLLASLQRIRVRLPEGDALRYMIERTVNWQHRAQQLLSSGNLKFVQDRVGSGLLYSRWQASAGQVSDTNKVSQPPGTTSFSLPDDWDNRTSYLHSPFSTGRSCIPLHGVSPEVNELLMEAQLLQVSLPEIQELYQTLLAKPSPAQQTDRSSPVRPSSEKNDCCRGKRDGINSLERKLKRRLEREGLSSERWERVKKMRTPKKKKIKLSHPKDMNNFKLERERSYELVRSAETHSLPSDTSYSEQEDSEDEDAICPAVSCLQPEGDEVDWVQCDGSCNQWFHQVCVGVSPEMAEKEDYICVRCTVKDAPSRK
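Compound dilutions met 200 nM (final) KDM5BΔAP for 10 min at room temperature before substrate addition. The substrate mix held 12.5 µM H3K4me3 with cofactors 25 µM α-ketoglutarate and 50 µM Fe²⁺. NADH signal gain over 30 min defined activity.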
A number is an active result; - = inactive. Shown is part of a subset that was picked to be rich in hits.

SMILES	KDM5B inhibitor
CCn1cnc2c1c(=O)n(CC(=O)N(C)CC(=O)NC(C)(C)C)c(=O)n2Cc1ccccc1	-
Cn1c(N2CCCCCC2)nc2c1c(=O)n(Cc1ccccc1)c(=O)n2C	-
COc1cccc(-n2cc(CN(C)Cc3cn(-c4ccccc4)nn3)cn2)c1	-
O=C(Nc1nnc(-c2ccc(F)cc2)o1)C1CCN(S(=O)(=O)c2ccccc2C(F)(F)F)CC1	-
O=C(NCCc1ccccn1)c1cc(-c2ccccc2)nc2ccccc12	-
S=C(Nc1ccc(Cl)cc1)NC1CC1	-
O=C1CO[C@H]2CCN(Cc3c[nH]c4ccccc34)CC[C@@H]2N1Cc1ccccc1	-
Cc1ccc(S(=O)(=O)N2CCN(C(=O)CCn3ccc4ccccc43)CC2)cc1	-
Cc1nc(NC(=O)c2cc(Cl)cc(Cl)c2)sc1C	-
COc1ccc(-c2[nH]nc3ncc(C(=O)Nc4ccn(C)n4)nc23)c(C)c1	-
O=C(Nc1ccc2cn[nH]c2c1)c1ccc2c(c1)OCCN(c1ccccc1)C2	32µM
COc1cccc(-c2cc3c(=O)n(CCNC(=O)c4cccc(Cl)c4)ccn3n2)c1	-
Cc1csc(CN2CCCC(c3n[nH]c(=O)n3-c3ccccc3)C2)n1 (stereo not drawn)	-
Cc1ccc(NC(=O)CSc2nc(-c3ccccc3Cl)nc3cc(=O)[nH]n23)c(C)c1	-
Cc1ccc(C(=O)C(OC(=O)c2sccc2C)c2ccc(C)cc2)cc1 (stereo not drawn)	-
Cc1c(-c2ccccc2)[nH]c2c(CNC(=O)C3=NN(C)C(=O)CC3)cc(Cl)cc12	-
COc1ccc(C(=O)N2CCN(Cc3ccc(=O)n(C)c3)CC2)cn1	-
Cn1nc(C(=O)OCCOc2ccc(Br)cc2)c2ccccc2c1=O	-
O=C(Cc1c[nH]c2ncc(-c3cccc(CO)c3)cc12)NCc1cccnc1	31.6µM
COc1ccc(Cn2c3c(c(=O)[nH]c2=O)CN(Cc2ccccc2)CN3)cc1	-
Cn1cc(-c2cccc(C(F)(F)F)c2)c2nc(CNc3ccccc3)cn2c1=O	35.5µM
O=C(O)CCn1ncc2cc(OC3CCN(C(=O)OC4CCCC4)CC3)ccc21	-
CC(C)c1ccc(-c2nc(-c3cccnn3)no2)c(=O)[nH]1	22µM
COc1ccc(CCc2nc3nccc(-c4ccccn4)n3n2)cc1OC	-
O=C1CCN(Cc2cccnc2)CCCC(C(=O)NCCCN2CCOCC2)CCN1 (stereo not drawn)	-
SMILES	KDM5B inhibitor
COc1ccc(C(=O)NCCn2ccn3nc(-c4cccc(OC)c4)cc3c2=O)cc1	22µM
CN(C)c1ncc2c(n1)C(C)(C(=O)NCc1cccc(Cl)c1)CCC2 (stereo not drawn)	39.8µM
O=C(CC1CCCCC1)NCc1nnc2cc(-c3nc(C4CC4)no3)ccn12	14µM
CC(=O)N=c1c(C#N)cc2c(=O)n3cccc(C)c3nc2n1CCCOC(C)C	-
Cc1ccc(CN2CCC(CNc3cc(C4CC(O)C4)ncn3)CC2)o1 (stereo not drawn)	-
Cc1ccc(-c2ccc3nnc(C)n3n2)cc1S(=O)(=O)Nc1cccc(Cl)c1	-
O=C(CCc1c[nH]c2ccccc12)NCc1cccc(Cl)c1	-
O=C1CCc2cc(C(=O)NCCc3ccc4c(c3)OCCO4)ccc2N1	-
N#Cc1ccc(/C=C/C(=O)N(Cc2ccc(C(F)(F)F)cc2)C2CC2)cc1	-
O=C(Nc1ccc(Cl)cc1)c1nc2c(o1)CCN(Cc1cc(F)ccc1F)CC2	32µM
COCCn1c(C)nnc1-c1cc(-c2cccc(N(C)C)c2)ccn1	-
COc1ccc(Cc2nc3nccc(-c4ccc(OC)cc4)n3n2)cc1	14µM
CCCCN(CC)C(=O)c1nnn2cc(-c3ccc(Cl)cc3)[nH]c(=O)c12	-
COc1ccc(-c2cc(C[C@H]3CNCC[C@H]3CC(=O)NCc3ccccc3)no2)cc1	-
Cc1ccc(NC(=O)c2cc3c(N(C)Cc4ccccc4)nc(C)cn3n2)c(F)c1	10µM
COc1ccc(-c2cc(-c3ccc(OC)cc3)on2)cc1	-
CC(C)c1nnc2ccc(N3CCC(C(=O)Nc4ccccc4N4CCCC4)CC3)nn12	-
Cc1ccc(CN2CCCCCCN(C)C(=O)[C@@H]3CCC[C@@H]32)s1	-
Cc1ccc(C(=O)CC(=O)c2ccc(C)cc2C)c(C)c1	-
CN1C(=O)CC[C@]2(C(=O)NCc3cccc(Cl)c3)CCCC[C@@H]12	-
Cc1ccc2[nH]c(=O)c3cc(C(=O)NCc4ccccc4Cl)sc3c2c1	-
Cc1ccc(-c2noc(CNc3ccc(F)cc3C)n2)cc1	-
C=CCN(Cc1cnc(-c2cccc(C)c2)nc1)Cc1ccccn1	22µM
COc1ccc(CN2C=C(C(=O)OCc3nc(C4CCCCC4)no3)C(C)=NS2(=O)=O)cc1	-
Cc1ccc(CSCC(=O)NCc2ccc3c(c2)OCO3)cc1	-
SMILES	KDM5B inhibitor
CCOc1ccc(S(=O)(=O)N2CCSC2c2ccc(OC)c(Br)c2)cc1 (stereo not drawn)	-
CCCCCCc1ccc(N=Cc2ccc(OCC(C)CC)cc2O)cc1 (stereo not drawn)	-
Cc1ncccc1C(=O)N1CCC(Oc2ccc(-c3noc(-c4ccccc4)n3)cc2)C1 (stereo not drawn)	-
CS(=O)(=O)N1CCC(Nc2nc3ccccc3o2)CC1	-
CC(=O)c1cccc(NC(=O)Cn2ccn3nc(-c4ccccc4)c(CO)c3c2=O)c1	-
Cc1ccc(S(=O)(=O)N2CCC(OC3CCN(Cc4ccccc4)CC3)CC2)c(C)c1	-
CN(c1ccccc1)c1cc(=O)c2ccnc(-c3ccccc3O)c2o1	-
COc1ccc(-c2nc(Cn3c(-c4ccccc4)nc(C)c(CCO)c3=O)c(C)o2)cc1	-
CC1=C[C@@H](CNS(C)(=O)=O)[C@H](C(C)C)C[C@H]1Cc1nc2ccccc2n1C	-
CC(C)=CC1C(C(=O)NCC(C)(C)N2CCOCC2)C1(C)C (stereo not drawn)	-
CCN(Cc1ccc(OC)c(OC)c1)S(=O)(=O)c1cnn(C)c1	-
CN1CCC(NC(=O)C2(C)CCc3cnc(Nc4ccccc4)nc32)CC1 (stereo not drawn)	-
Cc1c(OCC(=O)OC(C)(C)C)ccc2c(-c3ccccc3)cc(=O)oc12	-
Cc1cccc(CN2C(=O)CN(S(C)(=O)=O)CC2(C)C(=O)NCc2ccc(F)cc2)c1 (stereo not drawn)	-
COCC(C)NS(=O)(=O)c1ccc(C)cc1C (stereo not drawn)	-
Cc1ccc(N(Cc2ccco2)C(=O)Cn2cnc3ccc(F)cc3c2=O)cc1	-
CCn1cc(CN2CCC(c3[nH]ncc3-c3ccccc3C)CC2)cn1	-
Cc1c(C(=O)Nc2ccc3oc(-c4cncc(Br)c4)nc3c2)cccc1[N+](=O)[O-]	-
COc1ccc(-c2ccc3c(n2)CN(C)C(=O)CO3)cc1	35.5µM
Cc1ccc(CNC(=O)c2cnc3ccccc3n2)cc1	-
N#Cc1cccc(CN2C3CCC2CN(C(=O)c2ccncc2)C3)c1	-
O=C(Cc1ccccc1F)NCc1cccnc1N1CCCCC1	-
Cc1ccc2c(c1)N(CCC(=O)NCCCN1CCCC1)C(=O)C(C)O2 (stereo not drawn)	-
Cc1cc(CSCC(=O)Nc2ccccc2C)on1	-
CC(C)c1cc(C(=O)Nc2ccc(Cl)cc2)nn1C1CCS(=O)(=O)C1 (stereo not drawn)	-
O=C(CSc1cn(CC(=O)N2CCOCC2)c2ccccc12)Nc1ccc(Br)cc1	-
CNC(=O)[C@@H]1CN(C(=O)c2cc3cc(OC)ccc3[nH]2)C[C@H]1COC	32µM
